INS promoter inh = TRM-6 insulin promoter activity inhibition; TRM-6 cells (human fetal islet line), insulin promoter-eGFP reporter, imaging; reporter expression induced with tamoxifen; inhibition, % at 2 µM; 0.9% of 130,000 active; AID 1273;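 active = inhibition above the mean plus 3 SD, with well images judged a real hit on visual review, cut at about 60% in these data, passing the limit was not always enough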
Lmaj promast = Leishmania major promastigote growth inhibition. Leishmania major promastigotes, resazurin fluorescence viability. 9% of 200,000 active. inhibition, % at 10 µM. AID 1063; in the data active = inhibition above about 50%;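 note: promastigotes grown with compound for 44 hours at 28 °C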
Ins promoter up = MIN6 insulin promoter up-regulation. MIN6 insulin promoter-GFP reporter, high-content imaging; active compounds read high. z-score at 5 µM. 0.3% of 190,000 active. AID 1625;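 active = z-score above 3 at 5 µM with at least 500 cells counted in the well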
WT yeast gro inh = growth inhibition of WT yeast, mitochondrial fusion screen; mitochondrial fusion phenotypic screen, WT strain; inhibition, % at 10 µM; 2.1% of 190,000 active; AID 1362; in the data active = inhibition above about 58%; tested in S. cerevisiae
Autophagy mod = alters autophagy in cells; 0.98% of 190,000 active; calls only at 10 µM (by protocol); MEF GFP-LC3 puncta imaging; test concentration mostly 10 µM;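 active = percentage of spot-positive cells more than 3 SD above its plate mean, without a fluorescence outlier flag or 80% toxicity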;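 note: spot-positive cell cutoff set from DMSO-treated cells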
An asterisk follows results filed as active; i = inactive; . = not tested or not shown; + = active, no number. Sampled rows, rich in hits. Any-hit rate of the full collection: about 11%.

SMILES | INS promoter inh | Lmaj promast | Ins promoter up | WT yeast gro inh | Autophagy mod
Cn1cc(S(=O)(=O)Nc2ccc(OC(F)(F)F)cc2)c(=O)n(C)c1=O | . | . | -0.01 | . | .
O=C(CCl)Nc1ccc(-c2ccccc2)cc1 | . | 79* | -1.1 | -8 | i
CCc1nn(C(C)C(=O)NCCN2CCN(c3cccc(C)c3C)CC2)c(=O)c2cc3occc3n12 (stereo not given) | . | 85* | -0.1 | 58 | i
O=C1c2ccccc2NC(c2ccc(Cl)cc2Cl)N1Cc1ccccc1 (stereo not given) | -39 | 82* | 0.27 | 81* | i
Cc1cc(NCCCN2CCOCC2)n2nc(C)c(-c3ccccc3)c2n1 | 27 | 66* | -2 | 8 | i
COc1ccc(N=C2SC(CC(=O)Nc3ccccc3OC)C(=O)N2Cc2ccco2)cc1 (stereo not given) | -12 | 99* | -0.22 | 12 | i
COC(=O)C1C(c2ccccc2)C(C(=O)OCc2ccco2)C1c1ccccc1 (stereo not given) | -6 | 7 | . | 76* | i
CC(C)C(NC(=O)c1ccc(Br)cc1)C(=O)NC1=NCCS1 (stereo not given) | . | 5 | -0.1 | 21 | i
Cc1cccn2c(=O)c3cc(C(N)=S)c(=N)n(CCCN4CCOCC4)c3nc12 | -35 | 64* | 1.6 | 12 | i
Cc1c(C(=O)NC(=S)Nc2ccccc2N2CCCC2)cccc1[N+](=O)[O-] | -44 | 87* | -0.1 | 3 | i
CCC1C(=NO)C(CC)C(c2ccccc2)NC1c1ccccc1 (stereo not given) | . | 45 | -1.1 | 86 | i
Cc1ccc(NC(=O)NCCCN2CCOCC2)cc1 | 51 | -4 | . | -1 | i
COCCNCCCOc1ccc(Cl)cc1Br | . | 65* | -0.84 | 20 | i
O=C(c1cccc(Cl)c1)C1CCCN(C(=O)c2ccoc2)C1 (stereo not given) | . | -1 | 0.3 | -5 | i
O=C(CN1CCCc2ccccc21)N/N=C/c1ccccc1O | -3 | 99* | 0.07 | 9 | i
CCOC(=O)c1sc2nc(CSc3ccccc3)nc(N3CCCN(C)CC3)c2c1C | -136 | 100* | -2.8 | 93* | +
C#CC[N+](C)(C)CC#Cc1ccccc1 | . | -4 | -0.09 | -5 | i
N#Cc1ccc(OCC(=O)Nc2ccccc2NS(=O)(=O)c2cccs2)cc1 | -21 | 63* | -0.28 | -16 | i
CCN(CC)CCn1nc2c3c(cccc3c1=O)-c1ccccc1-2 | . | 100* | -1.7 | 25 | i
Cc1ccc(S(=O)(=O)N2CCN(C(=O)c3cccs3)CC2)c(C)c1 | 27 | 1 | 0.21 | -34 | i
CN1CCN(CCCC(=O)c2ccc(C3CCCC3)cc2)CC1 | -83 | 97* | -0.15 | 15 | i
Cc1cc(C(=O)COC(=O)c2ccc3c(c2)OCO3)c(C)n1CC1CCCO1 (stereo not given) | -53 | 1 | -1.2 | -8 | i
CCOC(=O)/C(C#N)=C/c1c(N2CCN(Cc3ccc4c(c3)OCO4)CC2)nc2c(C)cccn2c1=O | . | . | -0.28 | . | .
CCC(C)n1c(OC)nc2c1c(=O)n(C)c(=O)n2C (stereo not given) | -32 | -5 | -0.13 | -24 | i
CC(=O)N1CCC(O)(c2cccc(C(F)(F)F)c2)CC1 | 42 | -5 | 0.43 | 96* | i
SMILES | INS promoter inh | Lmaj promast | Ins promoter up | WT yeast gro inh | Autophagy mod
CC1=C(C(=O)Nc2ccccc2)C(c2ccncc2)C(C#N)=C(SCC(=O)Nc2ccccc2)N1 (stereo not given) | -11 | 99* | . | 2 | i
CCOc1ccccc1OCC(=O)Nc1ccc(S(=O)(=O)N(C)C)cc1 | 31 | -3 | 0.81 | 69* | i
Cc1cccc(OCCCCCNCCO)c1 | . | 99* | -0.41 | 17 | i
O=C1SC(SC(=Nc2ccccc2)Nc2ccccc2)C(=O)N1c1ccccc1 (stereo not given) | 11 | 4 | 0.39 | 22 | i
COc1ccc(N2CCN(C(=O)COc3ccccc3)CC2)cc1 | 12 | -2 | 0.84 | 10 | i
CCN(CC)CCNC(=O)c1c(C)n(-c2ccccc2)c2cc(Br)c(OC)cc12 | -8 | 101* | 0.25 | 20 | +
COCCN(C(=S)Nc1cc(C)cc(C)c1)C(C)c1cccs1 (stereo not given) | 11 | 11 | 0.63 | 15 | i
O=C(CSc1cccc[n+]1[O-])C12CC3CC(CC(C3)C1)C2 | 33 | -7 | -0.33 | -4 | i
Cc1ccc2cccc(OC(=O)/C=C\c3ccccc3)c2n1 | -14 | 3 | -0.01 | -12 | i
CCOC(=O)CN=C/C(C(=O)Nc1nccs1)=C(/C)O | . | -8 | 0.43 | -9 | i
COc1ccc(/C=N/N=C2/CC(C)(C)Cc3n[nH]c(=O)cc32)cc1 | . | 1 | 0.47 | -12 | i
CCNS(=O)(=O)c1ccc2nc(NC(=O)/C=C/c3cc(OC)c(OC)c(OC)c3)sc2c1 | . | 52* | -0.51 | -12 | i
COc1ccc(NCc2ccc([N+](=O)[O-])s2)cc1 | -20 | 73* | -0.6 | -4 | i
Cc1ccc(S(=O)(=O)NC2=C(N3CCN(c4ccccc4F)CC3)C(=O)c3ccccc3C2=O)cc1 | -3 | 96* | -0.38 | 54 | i
CC(=O)Nc1ncc(Cc2cc(Cl)ccc2Cl)s1 | . | 20 | -0.13 | 76* | +
N#C/C(=C\c1ccc(Cl)cc1)c1nc2ncccc2[nH]1 | . | 79* | -0.32 | 45 | i
COc1ccc(-c2cc(C(F)F)n3ncc(C(=O)N4CCCCC4)c3n2)cc1 | -57 | 100* | 0.31 | 1 | i
O=S(=O)(Nc1nc2ccccc2nc1Nc1ccc(N2CCOCC2)cc1)c1cc(Cl)ccc1Cl | 0 | 2 | -0.18 | 52 | i
CCCC(=O)Nc1ccc(C(=O)n2ccc(C)n2)cc1 | . | -2 | 1.2 | -3 | i
CCc1nc2ccccc2c(C(=O)Oc2cccc3cccnc23)c1C | -77 | 2 | -1.1 | 0 | i
Cc1ccc(C(=O)N/C(=C\c2ccc(Cl)cc2)C(=O)NCC2CCCO2)cc1 (stereo not given) | 27 | -4 | -0.15 | 0 | i
O=C(NCCCN1CCOCC1)c1ccc(-c2ccc(Cl)cc2)o1 | . | 7 | . | -3 | i
O=S1(=O)C=C(Sc2nc3cc(Cl)ccc3o2)c2ccccc21 | . | 80* | 2.1 | -1 | i
O=C(/C=C/c1ccco1)NCC1COc2ccccc2O1 (stereo not given) | . | . | 0.68 | . | .
CN1CCN(C=Nc2nc3ccccc3nc2N2CCCC2)CC1 | 32 | 11 | -0.18 | -5 | i
SMILES | INS promoter inh | Lmaj promast | Ins promoter up | WT yeast gro inh | Autophagy mod
CCOc1ccc2nc(NS(=O)(=O)Cc3ccccc3)sc2c1 | -33 | -2 | -0.18 | 16 | i
COc1ccc(C(=O)c2sc3nc(-c4ccccc4)ccc3c2N)cc1OC | . | -2 | . | -4 | i
CN(c1ccc(C(=O)N2CCN(Cc3ccc4c(c3)OCO4)CC2)cc1)S(=O)(=O)c1ccccc1 | 47 | 96* | . | 19 | i
CCc1cccc(CC)c1NC(=S)NCCc1ccc(O)c(O)c1 | -7 | 20 | -0.99 | -6 | i
COCCN(CCOC)S(=O)(=O)c1ccc(C(=O)Nc2nc(-c3ccncc3)cs2)cc1 | . | 85* | 0.8 | 4 | i
C=CCN(c1ccc(C(=O)Nc2ccc(C)c(C)c2)cc1)S(C)(=O)=O | -19 | 55* | -0.58 | -25 | i

Source: PubChem (several laboratories)
